In all, about 310,000 compounds went through this assay and about 14,000 (4.5%) showed an effect of 50% or more. The effect is printed as a negative number. The sample as a whole holds a higher share of strong results than the screen did.
biological target: human ether-à-go-go-related gene (hERG) potassium channel (human, UniProt Q12809); assay: primary screen, population patch clamp on CHO cells stably expressing hERG; higher = less effect of the substance
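Further: peak tail current of the secondary pulse compared with the same well before compound.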

Sequence of human ether-à-go-go-related gene (hERG) potassium channel (Q12809 whole entry, looked up): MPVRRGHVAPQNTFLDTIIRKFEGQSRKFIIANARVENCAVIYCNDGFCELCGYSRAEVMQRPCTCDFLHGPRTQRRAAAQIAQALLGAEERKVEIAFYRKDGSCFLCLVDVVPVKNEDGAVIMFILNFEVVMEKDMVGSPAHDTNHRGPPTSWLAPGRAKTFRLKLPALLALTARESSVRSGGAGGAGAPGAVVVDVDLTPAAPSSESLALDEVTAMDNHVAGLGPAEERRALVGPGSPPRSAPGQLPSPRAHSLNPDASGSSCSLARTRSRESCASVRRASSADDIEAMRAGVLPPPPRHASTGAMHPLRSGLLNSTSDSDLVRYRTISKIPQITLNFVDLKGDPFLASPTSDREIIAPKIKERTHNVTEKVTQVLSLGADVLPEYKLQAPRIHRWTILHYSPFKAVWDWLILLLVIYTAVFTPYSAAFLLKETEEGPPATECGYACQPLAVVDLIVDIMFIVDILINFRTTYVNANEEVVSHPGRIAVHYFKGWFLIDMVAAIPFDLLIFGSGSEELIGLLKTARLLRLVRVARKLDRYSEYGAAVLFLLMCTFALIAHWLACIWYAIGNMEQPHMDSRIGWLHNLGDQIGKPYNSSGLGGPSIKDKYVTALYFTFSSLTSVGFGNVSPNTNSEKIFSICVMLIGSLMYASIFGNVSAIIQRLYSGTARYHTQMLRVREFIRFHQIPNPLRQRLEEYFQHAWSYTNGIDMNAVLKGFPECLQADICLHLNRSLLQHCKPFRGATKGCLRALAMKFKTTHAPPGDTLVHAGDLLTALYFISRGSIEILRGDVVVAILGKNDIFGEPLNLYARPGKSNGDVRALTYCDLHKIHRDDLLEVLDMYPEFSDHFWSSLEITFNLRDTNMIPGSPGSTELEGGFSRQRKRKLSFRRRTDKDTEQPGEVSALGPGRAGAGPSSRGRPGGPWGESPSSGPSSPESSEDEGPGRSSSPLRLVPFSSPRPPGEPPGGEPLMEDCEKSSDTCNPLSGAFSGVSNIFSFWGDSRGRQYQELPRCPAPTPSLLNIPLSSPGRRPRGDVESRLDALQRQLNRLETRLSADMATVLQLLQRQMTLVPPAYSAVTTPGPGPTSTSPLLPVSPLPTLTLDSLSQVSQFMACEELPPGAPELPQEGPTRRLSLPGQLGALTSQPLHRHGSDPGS

Row | Compound | hERG current change (%, negative = inhibition) at 10uM
1 | O=C(CSc1ccc(-c2ccco2)nn1)c1ccccc1 | -9.74%
2 | CN(Cc1ccccc1NS(=O)(=O)c1ccc2ccccc2c1)C1CCCCC1.Cl | 7.73%
3 | Nc1nc(CSCCO)nc(Nc2ccc(F)cc2)n1 | 16.1%
4 | COc1ccc(N2CCN(C(=O)C3CCCN3S(=O)(=O)c3cccc4nsnc34)CC2)cc1 (stereo not drawn) | -30.6%
5 | Cl.OCCNCc1cc(Br)ccc1OCc1ccc(Cl)cc1 | -66.6%
6 | O=C(CSc1nnc2n1CCCN2)c1ccc([N+](=O)[O-])cc1 | -49.8%
7 | Cc1c(NC(=O)c2noc3c2CCc2ccccc2-3)c(=O)n(-c2ccccc2)n1C | -52.9%
8 | CCOC(=O)N1CCC(N2CCN(c3ccccc3)CC2)CC1.Cl | -21.4%
9 | O=C(C1CC1)N1c2ccccc2Sc2ccccc21 | 7.2%
10 | COc1ccc(S(=O)(=O)N(C)c2ccc(C(=O)NCc3ccco3)cc2)cc1OC | -9.43%
11 | COc1ccc(-c2ccc(SCC(=O)NC3CCCCC3)nn2)cc1OC | 16.4%
12 | O=C(COc1ccc(Cl)cc1)NCCCNC(=O)c1cnccn1 | -10.2%
13 | O=[N+]([O-])c1cccc(C(=NCc2ccccc2)NO)c1 | 15.9%
14 | O=C(COc1ccc2ccccc2c1)N1CCN(C(=O)c2ccco2)CC1 | -61.7%
15 | O=C(CCC(=O)N1CCOc2ccccc21)NCCCN1CCOCC1 | 5.91%
16 | N#Cc1nc(COc2ccc(F)cc2)oc1NCCCn1ccnc1 | -64.2%
17 | Cn1cc(C(=O)OCC(=O)NC2CCCC2)c2ccccc21 | 7.9%
18 | COc1ccc(N2C(=O)CCC2=O)c(OC)c1 | 20.7%
19 | CCOC(=O)c1cn(Cc2ccc(C)cc2)c2cc(F)ccc2c1=O | -10.9%
20 | COc1cc(OC)c2c(-c3ccccc3)cc(=O)oc2c1C(CCN1CCN(c2ccccc2)CC1)c1ccc(N(C)C)cc1 (stereo not drawn) | 7.89%
21 | CC(O)CNc1cnccn1 (stereo not drawn) | 8.76%
22 | CC1CCN(C(=O)CSc2nc3c(c(=O)n(C)c(=O)n3C)n2C)CC1 | 10.5%
23 | COc1ccc(CC(=O)OC2CCCN(C)C2)cc1.Cl (stereo not drawn) | 19.3%

Row | Compound | hERG current change (%, negative = inhibition) at 10uM
24 | O=C(O)CCSc1nc2ccccc2n1Cc1ccccc1 | 24.1%
25 | O=C(CSc1ccc(-c2cccnc2)nn1)N1CCCCCC1 | 23.2%
26 | Cc1ccc(CNC(=O)CSc2nc(N3CCCCC3)nc(N3CCCCC3)n2)cc1 | 7.64%
27 | NC(=O)c1ccccc1NCC(=O)c1ccc(Cl)cc1 | 16.4%
28 | CCOC(=O)N1CCC(NC(=O)c2ccc(Cl)cc2)CC1 | -14.5%
29 | NC(=O)C1CCN(C(=O)Cc2ccsc2)CC1 | -1.15%
30 | O=C(c1ccc(-n2cncn2)c([N+](=O)[O-])c1)N1CCN(S(=O)(=O)c2ccc(Cl)cc2)CC1 | -61.4%
31 | CCOC(=O)C(=O)Nc1nnc(SCc2ccc(F)cc2)s1 | 1.7%
32 | CCN1C(c2ccc(F)cc2)=CS/C1=C(\C#N)c1nnc2n1-c1ccccc1SC2 | -58.9%
33 | Cc1ccc2nc(C)c(C)nc2c1N | 8.1%
34 | CC(C)(Oc1ccc(Cl)cc1)C(=O)NC1CCN(Cc2ccccc2)CC1 | -70.4%
35 | CCOC(=O)c1ccc(NC(=O)C(=O)NCc2ccco2)cc1 | 15.7%
36 | N/C(Cc1ccc([N+](=O)[O-])cc1)=N\OC(=O)c1ccc(Br)cc1 | -41.5%
37 | Cc1ccc(S(=O)(=O)N2C(=O)CCC2C(=O)Nc2ccc3c(c2)OCCO3)cc1 (stereo not drawn) | 10.6%
38 | COc1cc(/C=C2\SC(N3CCC(C)CC3)=NC2=O)ccc1O | -5.99%
39 | O=C(COc1ccc(/C=N/NC(=O)C(=O)N2CCCCC2)cc1)Nc1ccccc1Cl | 15.9%
40 | CCOC(=O)N1CCC(Nc2c(-c3ccccc3)c(=O)c2=O)CC1 | -23.2%
41 | CCOC(=O)c1oc2ccccc2c1CN1CC(C)OC(C)C1 (stereo not drawn) | -0.576%
42 | CCN(CC)CCCN1CC(O)=C(c2nc3ccccc3s2)C1=N | -34.2%
43 | O=C(NC(=S)NCCCN1CCOCC1)c1ccc([N+](=O)[O-])cc1 | -33.4%
44 | COc1ccccc1C(=O)NCCC(=O)NCC(c1ccccc1OC)N1CCCC1 (stereo not drawn) | 29.8%
45 | CCN(CC)CCOC(c1ccccc1)c1ccc(C)cc1.Cl (stereo not drawn) | -73%

— paper PMC4336329 (PLoS ONE, 2015)
